In the library only some 2.3% were active in any assay of this set; here they are far more common.
Tau fluor cs: counter-screen for tau fibril formation inhibitors; tau K18 P301L Alexa594 fluorescence, heparin fibrillization; Potency, µM (series often up to 57.7 µM), for the others: at the highest dose activity change, negative = decrease; 280,000 compounds, 0.93% hits; also: potency is read from the fitted curve at half-maximal effect; nearly all actives have a fitted effect of over 55% in size
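Human K18 P301L tau (15 uM unlabeled plus 0.24 uM Alexa 594-labeled, final) in 100 mM sodium acetate pH 7 was mixed with compound and 20 uM heparin and incubated 6 hr at 37 C.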
Tau fibril FP: inhibitors of human tau fibril formation. P10636. K18 P301L tau heparin fibrillization, Alexa594 FP, 6 h. Potency, µM (titrated, usually from 57.7 µM), for the others: at the highest dose activity, negative = inhibition, actives largely listed as inhibitors. 280,000 compounds, 0.39% hits. AID 1468; also: potency is read from the fitted curve at half-maximal effect; nearly all actives have a fitted effect of over 55% in size
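Read-out: fluorescence polarization of Alexa 594-labeled tau (0.24 uM), 555 nm excitation, 632 nm emission. Mixtures held 15 uM unlabeled K18 P301L, compound and 20 uM heparin, pH 7 acetate buffer, incubated 6 hr at 37 C.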
USP1 inh: USP1/UAF1 (human) deubiquitinase inhibition. O94782. AID 743255. recombinant USP1/UAF1, Ub-Rhodamine cleavage fluorescence. Potency, µM (doses to about 57.1 µM), inactives show at the top dose activity change, negative = inhibition, usual class: inhibitors. 390,000 compounds, 0.23% hits; also: potency is read from the fitted curve at half-maximal effect; nearly all actives have a fitted effect of over 60% in size
Target sequence (O94782 whole entry, looked up): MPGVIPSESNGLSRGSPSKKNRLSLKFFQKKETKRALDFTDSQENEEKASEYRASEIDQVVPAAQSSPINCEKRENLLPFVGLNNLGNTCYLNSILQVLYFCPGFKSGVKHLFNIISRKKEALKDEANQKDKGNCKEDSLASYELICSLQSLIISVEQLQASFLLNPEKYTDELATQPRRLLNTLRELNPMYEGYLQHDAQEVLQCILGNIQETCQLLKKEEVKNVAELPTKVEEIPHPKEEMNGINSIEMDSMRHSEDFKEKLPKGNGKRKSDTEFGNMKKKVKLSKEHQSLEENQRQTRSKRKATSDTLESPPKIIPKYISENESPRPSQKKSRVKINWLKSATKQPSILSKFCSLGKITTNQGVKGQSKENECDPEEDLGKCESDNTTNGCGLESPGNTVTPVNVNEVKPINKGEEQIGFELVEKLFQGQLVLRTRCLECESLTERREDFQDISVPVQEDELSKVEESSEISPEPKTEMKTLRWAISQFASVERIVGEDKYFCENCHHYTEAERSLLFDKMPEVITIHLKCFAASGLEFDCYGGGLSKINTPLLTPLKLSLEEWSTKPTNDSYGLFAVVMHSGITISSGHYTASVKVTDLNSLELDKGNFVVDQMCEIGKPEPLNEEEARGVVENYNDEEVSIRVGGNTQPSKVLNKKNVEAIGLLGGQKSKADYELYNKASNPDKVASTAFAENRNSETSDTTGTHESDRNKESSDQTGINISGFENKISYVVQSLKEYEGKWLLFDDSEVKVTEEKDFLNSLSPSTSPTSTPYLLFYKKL
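In this screen, compounds sit with the deubiquitinase complex (1nM) for 15 min at room temperature before Ub-Rho is added at 150nM final. Fluorescence rise is then followed for 6 reads every 60 seconds.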
Coupling enz: counter-screen for Giardia aldolase inhibitors: coupling enzyme system; coupling enzyme system counterscreen, AmpLite Red fluorescence; activity change, negative = inhibition, % at 58.2 µM, hits read low; 290,000 compounds, 0.67% hits; AID 2472; in the data active = activity change below about -30%
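Activity here indicates interference with the coupling reaction, not aldolase inhibition. Compounds at 57.5 uM final met coupling enzymes for 10 min at RT; substrate and AmpLite Red detection followed, with a 525/598 nm fluorescence read after 20 min.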
Tau fibril ThT: blocks human tau fibril formation measured by thioflavin T | 270,000 compounds, 2.1% hits | recombinant tau K18 P301L (four-repeat tau fragment), heparin-induced fibrillization, ThT fluorescence | Potency, µM (titrated, usually from 57.4 µM), without a hit: top-dose activity, negative = inhibition, hits mostly inhibitors | P10636; also: potency is read from the fitted curve at half-maximal effect; nearly all actives have a fitted effect of over 55% in size
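In this qHTS, human K18 P301L tau is incubated with compound and heparin for 6 hr at 37 C, and Thioflavin T fluorescence then reports fibril load.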
* = called active by the depositor; ? = inconclusive; . = not tested or not shown; [ ] = another dose, or the depositor's remark. Unless noted, calls follow the shape of the dose curve; as a rule, active = well fitted curve in the direction sought with a large enough effect; inconclusive = small, poorly fitted or top-dose-only effect, or another doubt; inactive = no such curve, though single readings can be large; an effect the other way counts as inactive or inconclusive. % is scaled to controls: 0 for no effect and ±100 for the full control effect.

SMILES | Tau fluor cs | Tau fibril FP | USP1 inh | Coupling enz | Tau fibril ThT
CC(=O)Nc1ccc(Nc2ncc([N+](=O)[O-])c(Nc3ccc(NC(C)=O)cc3)n2)cc1 | -30% | -7% | -17% | -4 | 8.9µM*
COc1cc2oc(=O)cc(-c3ccc(-c4ccc(O)cc4)cc3)c2c(OC)c1OC | 10µM*[quencher] | ? | -9% | 7 | ?
COc1cc(NS(=O)(=O)c2ccc(NS(=O)(=O)c3ccccc3)cc2)nc(OC)n1 | 0% | -5% | -1% | 5 | 4%
COc1ccc([C@H]2CC(=O)C=C(c3cccc(CO)c3)C2)cc1 | . | . | -19% | . | .
COc1ccc(OC)c2[nH]c(=O)c(CCNS(=O)(=O)c3ccc(C)cc3)cc12 | -8% | 1% | -18% | -30* | -6%
CC(OC(=O)c1cnc2ccccc2n1)c1ccccc1Cl (centres undefined) | . | . | -13% | 2 | .
COc1ccc(-n2ccc(-c3nn(-c4cccc(C(F)(F)F)c4)ccc3=O)n2)cc1 | -8% | 7% | -15% | -7 | -11%
O=C(CSc1cn(CCNC(=O)c2c(F)cccc2F)c2ccccc12)Nc1ccc(F)cc1 | ? | -5% | -21% | . | -13%
CCOC(=O)c1ccc(NC(=O)Cn2nc(SC)c(S(=O)(=O)c3ccc(Cl)cc3)c2N)cc1 | ? | 13µM* | -29% | . | -7%
Cc1ccc(N2CCN(c3ccc(NCc4nc5ccccc5n4C)cc3)CC2)cc1 | ? | -14% | -4% | -7 | 2.5µM*
CC(C)OP(=O)(OC(C)C)/C(C=O)=N\Nc1ccc([N+](=O)[O-])cc1 | -11% | 5% | -21% | 0 | 16µM*
C/C=C\C1=CCCC1Nc1ncnc2ccc(-c3c(C)noc3C)cc12 (centres undefined) | . | . | . | -1 | .
COc1ccc(Nc2nnc(SC(C(=O)Nc3ccc(OC)c(Cl)c3)c3ccccc3)s2)cc1 (centres undefined) | 7.1µM*[quencher] | 18% | -18% | -7 | -17%
COc1ccc(CN2C(=O)Cc3c2nc(N)c2c(N)nc(N4CCCCC4)c(C#N)c32)cc1 | ? | -8% | . | -8 | ?
O=C1/C(=C/c2ccco2)SC(=S)N1c1cccnc1 | ? | ? | 4% | -26 | 16µM*
CCOc1cc2sc(N3CCC(C(=O)Nc4ccc(C)cc4)CC3)nc2cc1Br | -29% | 1% | -6% | . | ?
COc1ccc(OC)c(N=c2oc3cc(O)ccc3cc2C(N)=O)c1 | ? | ? | ? | 7 | 32µM*
C=CCN(Cc1ccc(Br)s1)C(=O)c1ccc(OCc2c(C)noc2C)cc1 | . | . | -11% | . | .
CCOC(=O)c1c(S(=O)(=O)NCC(=O)Nc2ccc(C)c(Cl)c2)c(C)n(C)c1C | -22% | -6% | -13% | . | -3%
COc1ccc(NC2=NC(=S)N(c3ccccc3C)C23CCCCC3)cc1 | -12% | 10% | -23% | -2 | -14%
Cc1c(NC(=S)NC(=O)c2cc3ccccc3o2)cccc1C(=O)O | . | . | -9% | 5 | .
COc1cccc(C(c2c(O)nc(SC)n(C)c2=O)c2c(O)nc(SC)n(C)c2=O)c1 | -17% | ? | -5% | 8 | 13µM*
CCCCCCCCSC1=CC(=O)C(OC)=C(OC)C1=O | . | . | -24% | . | .
CCCCCCC(=O)Nc1nc(C)c(-c2csc(Nc3ccc(Cl)cc3)n2)s1 | 6.3µM*[quencher] | 0% | -26% | 5 | 5µM*
COc1cccc(NC2=C(C#N)C(=O)NC(c3cccc(OC)c3O)S2)c1 (centres undefined) | -24% | ? | -8% | -1 | 32µM*
SMILES | Tau fluor cs | Tau fibril FP | USP1 inh | Coupling enz | Tau fibril ThT
CC1=NNC(=O)/C1=C\c1cn(-c2ccccc2)nc1-c1ccc(F)cc1 | -23% | 5% | ? | -6 | 20µM*
COc1cc(C(C#N)N2CCOCC2)ccc1O (centres undefined) | 5% | 4% | -22% | -35* | 0%
COc1ccc(CCNC(=O)C2CCCN(S(=O)(=O)c3ccc(F)cc3)C2)cc1OC (centres undefined) | . | . | -5% | . | .
COCCCn1c(=N)c(C(=O)NC2CCCC2)cc2c(=O)n3ccccc3nc21 | -11% | -4% | -23% | . | -2%
CCN(CCCNC(=O)c1cc(Nc2ccc(OC)cc2OC)nc2ccccc12)c1cccc(C)c1 | 7.1µM*[quencher] | 5% | ? | . | ?
CN=CC1=C(O)CC(C)(C)CC1=O | 0% | 0% | -14% | 2 | -3%
COc1cccc(-n2c(=O)c3sc4ccccc4c3n(CC(=O)Nc3cccc(Cl)c3)c2=O)c1 | ? | 22µM* | -9% | . | 12%
COc1cccc(NC(=O)CCNC(=O)Cn2cnc3ccccc3c2=O)c1 | 3% | -3% | ? | . | 8%
O=C(O)CNC(=O)c1ccc(NS(=O)(=O)c2ccc3ccccc3c2)cc1 | . | . | -7% | 5 | .
O=S(=O)(Nc1cccc2cccnc12)c1ccccc1O | . | . | . | -37* | .
Cc1ccc(Cl)cc1NC(=O)CON=C(N)c1ccccc1 | . | . | -5% | . | .
COC(=O)C1=C(C(=O)OC)[C@@H]2Nc3ccccc3[C@@]23C[C@@H](C(=O)OC)N(S(=O)(=O)c2ccc(C(F)(F)F)cc2)C3=N1 | -3%[11.6 µM] | 4%[11.6 µM] | . | -2 | 5%[11.5 µM]
Cc1nnc(N/N=C/c2ccccc2O)n1N | -12% | ? | ? | -31* | ?
CCN(CC(=O)Nc1cc(Cl)ccc1C)C(=O)c1ccc(=O)n(Cc2ccccc2)n1 | . | . | -19% | 0 | .
CN1CCc2nc(SCC(=O)Nc3cccc(F)c3)c(C#N)c(-c3cccs3)c2C1 | 16µM*[quencher] | -13% | ? | -10 | 14µM*
c1cc(CNc2ccc(N3CCOCC3)cc2)ccn1 | ? | ? | -30% | -14 | 22µM*
CC(=O)Nc1ccc(Nc2nc(-c3sc(C)nc3C)cs2)cc1 | . | . | -1% | -2 | .
Nc1cccn2c(-c3ccc(Cl)c(Cl)c3)cnc12 | ? | -6% | -8% | 3 | 13µM*
O=C1C=C(NCCc2cc(Br)c(O)c(Br)c2)C(=O)c2ncccc21 | . | . | 3.5µM* | . | .
CCC(C)Nc1nc(N)c([N+](=O)[O-])c(Nc2cc(OC)ccc2OC)n1 (centres undefined) | 18µM*[quencher] | -11% | -7% | 2 | 16µM*
COC(=O)C1(C(=O)OC)CC(CO)C(=O)[C@H]1c1ccccc1 (some centres undefined) | 0% | 4% | . | 0 | ?
O=C(CS(=O)c1ccc(C(F)(F)F)cc1[N+](=O)[O-])Oc1ccccc1 (centres undefined) | -10% | -1% | -16% | -39* | 3%
CCCCN(CCCNC(=O)c1cc(Nc2ccc(OC)cc2OC)nc2ccccc12)Cc1ccccc1 | 10µM*[quencher] | 15% | -22% | . | ?

Screening data from PubChem.
